Test results reported in PubChem BioAssay AID1159580 (chemical genetic matrix, 2015).
In all, about 5,500 compounds went through this assay and about 2,000 (36%) were called active. About 18% were inconclusive and are not listed. No stated cut-off is given here; in the data, active means normalized growth mostly below about 0.91 (no sharp cut-off); inconclusive means no clear call, values can overlap the other calls; inactive means mostly above about 0.92. Some of the results follow.

Assay: chemical genetic growth profiling, strain panel (AID 1159580);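 further: tested at 20 µM; growth read once vehicle control cultures reached saturation at 30 °C; 1 = growth at the plate median or of vehicle wells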
Conditions: S. cerevisiae deletion strains, growth OD

Measured: normalized growth

CC(=O)Oc1ccc(-c2cc(=O)c3c(OC(C)=O)cc(OC(C)=O)cc3o2)cc1
inactive: locus YAL021C, strain ccr4, stronger effect = lower value 0.975 | locus YAL026C, strain drs2, stronger effect = lower value 0.947 | locus YAL030W, strain snc1, stronger effect = lower value 0.975 | locus YBL061C, strain skt5, stronger effect = lower value 0.965 | locus YBR009C, strain hhf1, stronger effect = lower value 0.96 | locus YBR023C, strain chs3, stronger effect = lower value 0.951 | locus YBR171W, strain sec66, stronger effect = lower value 0.955 | locus YBR231C, strain swc5, stronger effect = lower value 0.968 | locus YBR279W, strain paf1, stronger effect = lower value 0.974 | locus YCL011C, strain gbp2, stronger effect = lower value 0.963 | locus YCL016C, strain dcc1, stronger effect = lower value 0.974 | locus YCL061C, strain MRC1, stronger effect = lower value 0.988 | locus YCL069W, strain vba3, stronger effect = lower value 0.964 | locus YCR088W, strain abp1, stronger effect = lower value 0.966 | locus YDL005C, strain med2, stronger effect = lower value 0.977 | locus YDL040C, strain nat1, stronger effect = lower value 0.966 | locus YDR001C, strain nth1, stronger effect = lower value 0.965 | locus YDR069C, strain doa4, stronger effect = lower value 0.95 | locus YDR137W, strain rgp1, stronger effect = lower value 1 | locus YDR159W, strain sac3, stronger effect = lower value 0.935 | locus YDR195W, strain ref2 0.942 | locus YDR297W, strain sur2, stronger effect = lower value 0.976 | locus YDR334W, strain swr1, stronger effect = lower value 0.958 | locus YDR335W, strain msn5, stronger effect = lower value 0.982 | locus YDR392W, strain spt3, stronger effect = lower value 0.906 | locus YEL003W, strain gim4, stronger effect = lower value 0.961 | locus YEL037C, strain rad23, stronger effect = lower value 0.952 | locus YEL061C, strain CIN8 (second series), stronger effect = lower value 0.958 | locus YER015W, strain faa2, stronger effect = lower value 0.984 | locus YER016W, strain bim1, stronger effect = lower value 0.976 | locus YER111C, strain swi4, stronger effect = lower value 0.953 | locus YER155C, strain BEM2 (second series), stronger effect = lower value 0.957 | locus YFR010W, strain ubp6, stronger effect = lower value 0.957 | locus YGL167C, strain pmr1, stronger effect = lower value 0.965 | locus YGL173C, strain kem1, stronger effect = lower value 0.983 | locus YGL227W, strain vid30, stronger effect = lower value 0.955 | locus YGL240W, strain doc1, stronger effect = lower value 0.962 | locus YGL253W, strain hxk2, stronger effect = lower value 0.973 | locus YHR013C, strain ard1, stronger effect = lower value 0.92 | locus YHR027C, strain rpn1, stronger effect = lower value 0.982 | locus YHR142W, strain chs7, stronger effect = lower value 0.973 | locus YJL092W, strain hpr5, stronger effect = lower value 0.982 | locus YJL095W, strain BCK1 (second series), stronger effect = lower value 0.988 | locus YJL115W, strain asf1, stronger effect = lower value 0.954 | locus YJL129C, strain trk1, stronger effect = lower value 0.95 | locus YJL154C, strain vps35, stronger effect = lower value 0.961 | locus YJL164C, strain tpk1, stronger effect = lower value 0.964 | locus YJL166W, strain qcr8, stronger effect = lower value 0.971 | locus YJL187C, strain SWE1, stronger effect = lower value 0.976 | locus YKL160W, strain elf1, stronger effect = lower value 1.01 | locus YKR026C, strain gcn3, stronger effect = lower value 0.949 | locus YKR091W, strain srl3, stronger effect = lower value 0.97 | locus YLL001W, strain dnm1, stronger effect = lower value 0.997 | locus YLL026W, stronger effect = lower value 0.973 | locus YLL041C, strain sdh2, stronger effect = lower value 0.98 | locus YLR027C, strain aat2, stronger effect = lower value 0.96 | locus YLR221C, strain rsa3, stronger effect = lower value 0.958 | locus YLR258W, strain gsy2, stronger effect = lower value 0.977 | locus YLR262C, strain YPT6 (second series), stronger effect = lower value 0.999 | locus YLR320W, strain mms22, stronger effect = lower value 0.958 | locus YLR342W, strain FKS1, stronger effect = lower value 0.968 | locus YLR357W, strain rsc2, stronger effect = lower value 0.902 | locus YLR370C, strain arc18, stronger effect = lower value 0.958 | locus YLR384C, strain iki3, stronger effect = lower value 0.966 | locus YML120C, strain ndi1, stronger effect = lower value 0.967 | locus YMR058W, strain fet3, stronger effect = lower value 0.965 | locus YMR125W, strain sto1, stronger effect = lower value 0.955 | locus YMR129W, stronger effect = lower value 0.967 | locus YMR205C, strain PFK2, stronger effect = lower value 0.941 | locus YMR231W, strain pep5, stronger effect = lower value 0.975 | locus YNL071W, strain lat1, stronger effect = lower value 0.967 | locus YNL209W, strain ssb2, stronger effect = lower value 0.979 | locus YNL248C, strain rpa49, stronger effect = lower value 0.979 | locus YNL322C, strain KRE1 (second series), stronger effect = lower value 0.95 | locus YNR049C, strain mso1, stronger effect = lower value 0.953 | locus YOR001W, strain rrp6, stronger effect = lower value 0.987 | locus YOR070C, strain gyp1, stronger effect = lower value 0.977 | locus YOR080W, strain dia2, stronger effect = lower value 0.961 | locus YOR083W, strain WHI5, stronger effect = lower value 1.02 | locus YOR106W, strain vam3, stronger effect = lower value 0.986 | locus YOR265W, strain rbl2, stronger effect = lower value 0.981 | locus YOR270C, strain vph1, stronger effect = lower value 0.899 | locus YOR290C, strain snf2, stronger effect = lower value 0.899 | locus YPL051W, strain arl3, stronger effect = lower value 1 | locus YPL078C, strain atp4, stronger effect = lower value 0.984 | locus YPL106C, strain sse1, stronger effect = lower value 0.946 | locus YPL240C, strain hsp82, stronger effect = lower value 0.987
